Eight compounds from PubChem BioAssay (EPA / NIEHS) can be followed below.

SMILES strings stand for the structures. Several values for one entry are separate records, joined by “and”; a condition that tells them apart may be missing. Identical values can stand only once. Inconclusive results are not listed. Some compounds were tested as several samples or in several runs, with calls that do not always agree. Activity calls are given as the source filed them. The calls were made as follows, unless noted: active = hit-call score of the fitted dose curve at least 0.9, where 1 is the maximum; inactive = score below 0.9.

The nature of test [1]: ATG_M_61_CIS: Attagene CIS-FACTORIAL HepG2 Assay for M61 Transcription Factor (Internal Marker) (AID 2282937). The note with it: HepG2 Attagene CIS-FACTORIAL M61 internal marker reporter; actives raise or lower the signal. The method in brief: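 Fluorescence from labelled cDNA fragments, separated by capillary electrophoresis, quantifies reporter induction. HepG2 cells bearing transiently transfected cis-promoter MRTUs were incubated with test chemical for 24 h; DMSO defined baseline for gain/loss fitting.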

Test [2] in a line: ATG_Ets_CIS: Attagene CIS-FACTORIAL HepG2 Assay for human Erythroblast Transformation Specific (ETS) (AID 2282941). The note with it: HepG2 ETS cis-reporter transcription, actives raise or lower the signal. Put shortly: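 HepG2 cells transfected with multiple cis-regulated reporter units measuring endogenous ETS-driven transcription, 24 h after dosing. Reporter mRNA quantified by RT-PCR with capillary electrophoresis; bidirectional fit relative to DMSO.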

A short description of test [3]: ATG_PBREM_CIS: Attagene CIS-FACTORIAL HepG2 Assay for human Phenobarbital-responsive Enhancer Module (PBREM) (AID 2282955). The note with it: HepG2 PBREM cis-reporter, Attagene multiplexed transcription; actives raise or lower the signal. Put shortly:
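After a 24 h incubation with test chemical, transfected HepG2 cells yield total RNA; reporter-specific RT-PCR products are fluorescently labelled, HpaI-digested and resolved by capillary electrophoresis against ROX size standards.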

Read-out in test [4]: Vascular cell adhesion molecule 1 (VCAM1), VCAM1 (gene 7412)
Briefly: BSK_hDFCGF_VCAM1: BioMAP Diversity Plus: hDFCGF Assay for Vascular cell adhesion molecule 1 (VCAM1) Biomarker Activity (AID 2283065).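 As to AC50: VCAM-1 protein level quantified by ELISA after 24 h chemical exposure.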 The note with it: primary human foreskin fibroblasts; actives raise or lower the signal. Put shortly: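 Measured after 24 h chemical treatment of primary human skin fibroblasts, VCAM-1 was detected by ELISA and concentration-response analysed in both directions versus DMSO vehicle.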

Read-out in test [5]: Intercellular Adhesion Molecule 1 (ICAM1), ICAM1 (gene 3383)
Kind of test: BSK_KF3CT_ICAM1: BioMAP Diversity Plus: KF3CT Assay for Intercellular Adhesion Molecule 1 (ICAM1) Biomarker Activity (AID 2283067). As to conditions: primary human keratinocytes with fibroblasts; actives raise or lower the signal. Put shortly:
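Bidirectional curve fitting against a DMSO baseline was applied to ICAM-1 ELISA signal from primary human skin co-cultures harvested 24 h after treatment, with SRB staining of parallel wells for overt cytotoxicity.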

Read-out in another test: CD40, CD40 (gene 958)
Kind of test: BSK_LPS_CD40: BioMAP Diversity Plus: LPS Assay for CD40 Biomarker Activity (AID 2283076). The note with it: primary human HUVEC with PBMC; actives raise or lower the signal. Put shortly:
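Using a multiplexed primary human co-culture (umbilical vein endothelium plus PBMC), CD40 was read by ELISA 24 h after dosing, with cytotoxicity tracked by sulforhodamine B staining of parallel cultures and activity fitted bidirectionally versus DMSO.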

Read-out in test [6]: E-selectin (Homo sapiens) (UniProt P16581)
Kind of test: BSK_LPS_Eselectin: BioMAP Diversity Plus: LPS Assay for Eselectin Biomarker Activity (AID 2283077). The note with it: primary human HUVEC with PBMC; actives raise or lower the signal. The method in brief: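 Dose chemical onto LPS-driven HUVEC/PBMC co-culture; after 24 h, run ELISA for E-selectin; fit up- and down-going responses relative to DMSO control.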

Read-out in test [7]: Monocyte Chemoattractant Protein-1 (MCP1), CCL2 (gene 6347)
Kind of test: BSK_LPS_MCP1: BioMAP Diversity Plus: LPS Assay for Monocyte Chemoattractant Protein-1 (MCP1) Biomarker Activity (AID 2283081).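 As to AC50: secreted MCP-1 protein quantified by ELISA in culture supernatant.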 The note with it: primary human HUVEC with PBMC; actives raise or lower the signal. Put shortly:
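Values derive from bidirectional fitting against DMSO of ELISA-measured MCP-1 in a human primary endothelial and mononuclear cell co-culture, 24 h after chemical addition under LPS activation.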

A short description of test [8]: BSK_LPS_PGE2: BioMAP Diversity Plus: LPS Assay for Prostaglandin E2 (PGE2) Biomarker Activity (AID 2283082). As to conditions: primary human HUVEC with PBMC; actives raise or lower the signal. Put shortly: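 Endpoint derived from bidirectional curve fitting versus DMSO of ELISA-measured PGE2 in LPS-stimulated human primary vascular co-culture (HUVEC with PBMC) harvested at 24 h.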

Read-out in test [9]: Macrophage colony-stimulating factor (MCSF), CSF1 (gene 1435)
Briefly: BSK_LPS_MCSF: BioMAP Diversity Plus: LPS Assay for Macrophage colony-stimulating factor (MCSF) Biomarker Activity (AID 2283083). The note with it: primary human HUVEC with PBMC; actives raise or lower the signal. Put shortly: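 Bidirectional fit versus DMSO of ELISA-measured M-CSF in co-cultured human umbilical vein endothelial cells and PBMC, sampled 24 h after dosing.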

Read-out in test [10]: CD69, CD69 (gene 969)
Kind of test: BSK_SAg_CD69: BioMAP Diversity Plus: SAg Assay for CD69 Biomarker Activity (AID 2283089).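 Also: cell surface CD69 protein quantified by ELISA with fluorescence detection.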 The note with it: primary human HUVEC with PBMC; actives raise or lower the signal. The method in brief: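 HUVEC co-cultured with PBMC were dosed with chemical, and CD69 was measured by ELISA with fluorescence read-out 24 h later. Bidirectional curve fitting used DMSO as negative control and activity baseline.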

Test [11] is described as follows: BSK_SAg_PBMCCytotoxicity: PBMC Cytotoxicity Assessment in the BioMAP Diversity Plus: SAg Assay (AID 2283093).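 Also: PBMC viability measured as Alamar Blue reduction fluorescence at 546/580 nm; fitted both ways against DMSO so a hit may be loss or gain of signal.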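 As to AC50: PBMC superantigen activated with SEB plus TSST-1 one hour after compound addition.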 As to conditions: primary human HUVEC with PBMC. The method in brief:
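HUVEC/PBMC co-culture; PBMC exposed to chemical 1 h before SEB and TSST-1 activation (20 ng/mL each), incubated 90 h, then Alamar Blue 6 h, fluorescence 546/580 nm. Bidirectional fit versus DMSO baseline.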

Read-out in test [12]: Interferon-inducible T-cell alpha chemoattractant (ITAC), CXCL11 (gene 6373)
Kind of test: BSK_hDFCGF_ITAC: BioMAP Diversity Plus: hDFCGF Assay for Interferon-inducible T-cell alpha chemoattractant (ITAC) Biomarker Activity (AID 2284251). The note with it: primary human foreskin fibroblasts. Put shortly:
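Primary human foreskin fibroblasts (hDFCGF system) treated for 24 h; I-TAC quantified by ELISA. Gain-direction fitting versus DMSO; parallel SRB staining of total protein flagged overt cytotoxicity.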

Read-out in test [13]: Intercellular Adhesion Molecule 1 (ICAM1), ICAM1 (gene 3383)
Kind of test: BSK_BE3C_ICAM1: BioMAP Diversity Plus: BE3C Assay for Intercellular Adhesion Molecule 1 (ICAM1) Biomarker Activity (AID 2284278).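 As to outcome: cell-surface ICAM-1 protein level quantified by ELISA.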 As to conditions: primary human bronchial epithelial cells. The method in brief:
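Measured by ELISA: ICAM-1 expressed by primary human bronchial epithelial cells 24 h after compound treatment, with upward-direction fitting versus DMSO vehicle.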

Read-out in test [14]: Epidermal growth factor receptor (EGFR), EGFR (gene 1956)
Briefly: BSK_BE3C_EGFR: BioMAP Diversity Plus: BE3C Assay for Epidermal growth factor receptor (EGFR) Biomarker Activity (AID 2284281). As to conditions: primary human bronchial epithelial cells. Put shortly:
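Human primary bronchial epithelial cells (BE3C system) dosed with chemicals; EGFR measured by ELISA at 24 h, fitted in the positive direction relative to DMSO. Cytotoxicity tracked in parallel cultures by SRB total-protein staining.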

Read-out in the next test: KRT18 (gene 3875)
Kind of test: BSK_BE3C_Keratin818: BioMAP Diversity Plus: BE3C Assay for Keratin 818 Biomarker Activity (AID 2284282). The note with it: primary human bronchial epithelial cells. The method in brief: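 BE3C: human bronchial epithelial primary cells, 24 h exposure, Keratin 8/18 ELISA; DMSO = negative control/baseline; cytotoxicity by parallel SRB stain (0.1% SRB after 10% TCA fixation, 560 nm).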

Read-out in test [15]: Matrix Metallopeptidase 9 (MMP9), MMP9 (gene 4318)
Kind of test: BSK_BE3C_MMP9: BioMAP Diversity Plus: BE3C Assay for Matrix Metallopeptidase 9 (MMP9) Biomarker Activity (AID 2284283). The note with it: primary human bronchial epithelial cells. Put shortly: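 Endpoint is the ELISA MMP-9 signal in human primary bronchial epithelial cultures taken 24 h after chemical dosing. DMSO serves as negative control and baseline, with gain-of-signal fitting.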

Read-out in test [16]: TIMP metallopeptidase inhibitor 2 (TIMP2), TIMP2 (gene 7077)
Kind of test: BSK_hDFCGF_TIMP2: BioMAP Diversity Plus: hDFCGF Assay for TIMP metallopeptidase inhibitor 2 (TIMP2) Biomarker Activity (AID 2284289). The note with it: primary human foreskin fibroblasts. Put shortly:
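Primary human foreskin fibroblasts in the hDFCGF system, dosed for 24 h; TIMP-2 level measured by ELISA, fitted in the positive direction against DMSO; cytotoxicity checked in parallel by sulforhodamine B total protein staining.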

Read-out in test [17]: CD69, CD69 (gene 969)
Kind of test: BSK_LPS_CD69: BioMAP Diversity Plus: LPS Assay for CD69 Biomarker Activity (AID 2284303). The note with it: primary human HUVEC with PBMC. Put shortly:
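Human umbilical vein endothelial cells co-cultured with PBMC under LPS stimulation, chemical exposure 24 h; cell-surface CD69 measured by ELISA and fitted in the positive direction versus DMSO.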

The target in test [18] is mouse Estrogen Receptor alpha (Era), Esr1 (gene 13982) (UniProt P19785). Kind of test: NVS_NR_mERa: NovaScreen (NVS) Nuclear Receptor Binding Assay for mouse Estrogen Receptor alpha (Era) (AID 2283378; active = hit-call score of the fitted dose curve at least 0.9, where 1 is the maximum;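 also: hit means loss of bound radioligand signal relative to DMSO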). Put shortly: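 Measurements come from scintillation counting after filtration, taken 18 hours after chemicals were added to a cell-free mouse Era preparation with radioligand. Screening was duplicate at 25 uM, with concurrent positive and negative controls and confirmatory concentration series for actives.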
Chain of mouse Estrogen Receptor alpha (Era), Esr1 (gene 13982) (P19785 whole entry, looked up): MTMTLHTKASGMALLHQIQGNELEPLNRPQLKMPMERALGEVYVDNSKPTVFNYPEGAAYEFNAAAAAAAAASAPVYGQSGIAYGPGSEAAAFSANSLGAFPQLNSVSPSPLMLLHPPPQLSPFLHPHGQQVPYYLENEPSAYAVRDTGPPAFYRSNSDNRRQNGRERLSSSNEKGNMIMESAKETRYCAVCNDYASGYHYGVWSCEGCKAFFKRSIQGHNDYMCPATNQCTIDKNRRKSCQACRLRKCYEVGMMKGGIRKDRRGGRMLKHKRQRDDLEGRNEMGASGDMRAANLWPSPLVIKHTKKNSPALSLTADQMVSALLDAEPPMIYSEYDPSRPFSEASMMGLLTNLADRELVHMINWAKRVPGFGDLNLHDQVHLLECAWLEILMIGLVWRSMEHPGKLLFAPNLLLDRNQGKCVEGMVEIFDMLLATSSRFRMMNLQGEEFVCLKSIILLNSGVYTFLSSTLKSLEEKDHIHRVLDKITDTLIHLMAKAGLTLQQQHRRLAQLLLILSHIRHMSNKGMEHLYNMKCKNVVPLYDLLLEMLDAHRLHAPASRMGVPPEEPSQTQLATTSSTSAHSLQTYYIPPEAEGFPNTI

Chain of E-selectin (Homo sapiens) (P16581 whole entry, looked up): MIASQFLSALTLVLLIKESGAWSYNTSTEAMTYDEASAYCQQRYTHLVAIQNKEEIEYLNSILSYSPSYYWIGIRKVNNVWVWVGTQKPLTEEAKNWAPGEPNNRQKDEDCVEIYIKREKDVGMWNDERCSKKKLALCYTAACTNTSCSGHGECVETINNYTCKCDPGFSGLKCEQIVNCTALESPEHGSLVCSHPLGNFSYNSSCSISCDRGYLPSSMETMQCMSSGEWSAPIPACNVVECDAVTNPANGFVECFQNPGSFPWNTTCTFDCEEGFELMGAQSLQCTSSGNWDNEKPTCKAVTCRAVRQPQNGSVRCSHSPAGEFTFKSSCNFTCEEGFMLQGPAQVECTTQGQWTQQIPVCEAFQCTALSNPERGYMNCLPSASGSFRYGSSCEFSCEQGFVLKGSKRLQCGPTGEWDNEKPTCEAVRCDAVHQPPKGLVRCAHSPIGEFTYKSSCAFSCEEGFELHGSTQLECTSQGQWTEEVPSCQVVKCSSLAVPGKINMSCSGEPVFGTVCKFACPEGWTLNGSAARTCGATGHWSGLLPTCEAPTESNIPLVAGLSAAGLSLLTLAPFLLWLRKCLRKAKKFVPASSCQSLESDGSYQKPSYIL

For the compound `O=C(C1CCCCC1)N1CC(=O)N2CCc3ccccc3C2C1` (stereo not given), the result in test [1], in test [2] and in [3] was inactive.
As for `COc1c2occc2cc2ccc(=O)oc12`, in [1], the compound was classed as inactive.
On the same count and under the same terms, next, `CC(=O)OC(C)(C)Cc1ccccc1`: “inactive”.
On to `O=[N+]([O-])c1cc(S(=O)(=O)Nc2ccccc2)ccc1Nc1ccccc1`, for which the AC50 (as a rule, the concentration giving half of the maximal activity seen) in [4] is 32.4 µM (active) and 27 µM (active); in test [5], 32.8 µM (active) and 32.4 µM (active); with CD40, CD40 (gene 958), 32.6 µM (active) and 20 µM (active); in test [6] it was 20 µM (active) and 26.5 µM (active); in test [7] it was 29.1 µM (active) and 28.5 µM (active); in [8], 28.9 µM (active). Besides, the AC50 in [9] was 9.74 µM (active); with CD69, CD69 (gene 969) [10] it was 22 µM (active) and 18 µM (active); in test [12], 27.4 µM (active) and 24 µM (active); in test [13], 29.2 µM (active) and 37 µM (active); in test [14] it was 20 µM (active) and 19.6 µM (active); in the test with KRT18 (gene 3875) it was 32 µM (active). Further, the AC50 in test [15] is 33.4 µM (active) and 20 µM (active); in test [16] it was 29.8 µM (active) and 30.3 µM (active); with CD69, CD69 (gene 969) [17] it was 13.2 µM (active) and 10.7 µM (active). Also, the outcome (in test [8]; in [9]; in [11]; in the test with KRT18 (gene 3875)) was inactive.
As for `CC(C)(C)C(=O)C(=O)O`, the result in test [18] was inactive.
Turning to `CCCCC(CC)COC(=O)C=Cc1ccc(OC)cc1` (stereo not given), the outcome in test [4] was “inactive”; in [5] it was “inactive”; with CD40, CD40 (gene 958), “inactive”; in test [6], “inactive”; in test [7], “inactive”; in test [8], “inactive”. The result (in [11]; in test [12]; in test [13]; in [14]; in the test with KRT18 (gene 3875); in [15]) was inactive. Moreover, the AC50 with CD40, CD40 (gene 958) was 20 µM (active); in [6], 13.2 µM (active); in test [7], 32.3 µM (active); in [9] it was 32 µM (active) and 14.8 µM (active); with CD69, CD69 (gene 969) [10], 26.3 µM (active) and 18.6 µM (active); in test [11], 36.1 µM (active). The concentration at half-maximal activity (AC50) in [16] is 3.97 µM (active) and 6.38 µM (active); with CD69, CD69 (gene 969) [17] it was 15.4 µM (active) and 23.4 µM (active).
In the case of `OCCc1ccccn1`, the compound was called inactive in [1], in test [2] and in test [3].
Consider `Oc1ccc(Cl)cc1C1CCCC1`, for which, in test [2], the AC50 was 52 µM (active). Further, the result in test [3] was inactive.
